# From article PMC7862700, “An all-to-all approach to the identification of sequence-specific readers for epigenetic DNA modifications on cytosine”
# Experiments:
# Experiment in all cases: DAPPL (digital affinity profiling via proximity ligation, sequencing); 10 mM Tris-HCl pH 7.5, 50 mM NaCl, 1 mM DTT, 4% glycerol, room temperature, 30 min; GST-TFs on glutathione beads, 16-mer random dsDNA library, 0.1% formaldehyde crosslink after washing; high values mean tight binding
# FLI1 = biological target: T1, FLI1 (Homo sapiens, UniProt Q01543 1-452); settings: protein: recombinant; tags: N-terminal GST; dsDNA, one strand shown
# T1 sequence: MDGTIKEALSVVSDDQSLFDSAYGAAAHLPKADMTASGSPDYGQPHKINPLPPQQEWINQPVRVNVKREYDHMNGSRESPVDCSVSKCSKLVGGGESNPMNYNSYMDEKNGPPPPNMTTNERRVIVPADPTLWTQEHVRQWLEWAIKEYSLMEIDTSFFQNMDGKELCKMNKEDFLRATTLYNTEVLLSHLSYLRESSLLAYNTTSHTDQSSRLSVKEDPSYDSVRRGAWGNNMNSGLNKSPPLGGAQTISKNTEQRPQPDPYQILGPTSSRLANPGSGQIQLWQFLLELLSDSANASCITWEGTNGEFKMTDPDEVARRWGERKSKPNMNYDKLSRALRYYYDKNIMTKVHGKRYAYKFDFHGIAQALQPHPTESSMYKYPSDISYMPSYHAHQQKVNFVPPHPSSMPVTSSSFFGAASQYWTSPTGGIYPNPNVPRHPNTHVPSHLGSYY
# Summary of the method: (§1)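 Pools of DNA-barcoded human transcription factors, expressed in yeast as GST fusions on glutathione beads and combined with a tag-only sample, were incubated with 200 nmole of a 16-mer random double-stranded DNA library. Incubation took 30 min at room temperature in Tris/NaCl/DTT/glycerol buffer and was followed by washing, 0.1% formaldehyde crosslinking, proximity ligation (BsaI/T4 ligase, 1 h, 37 °C), PCR amplification and sequencing on an Illumina NextSeq500. Binding signal is the ratio of a hexamer's read frequency for a factor to its frequency for the tag-only sample.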
# ELK1 = biological target: T2, ELK1 (Homo sapiens, UniProt P19419 1-428); settings: protein: recombinant; tags: N-terminal GST; dsDNA, one strand shown
# T2 sequence: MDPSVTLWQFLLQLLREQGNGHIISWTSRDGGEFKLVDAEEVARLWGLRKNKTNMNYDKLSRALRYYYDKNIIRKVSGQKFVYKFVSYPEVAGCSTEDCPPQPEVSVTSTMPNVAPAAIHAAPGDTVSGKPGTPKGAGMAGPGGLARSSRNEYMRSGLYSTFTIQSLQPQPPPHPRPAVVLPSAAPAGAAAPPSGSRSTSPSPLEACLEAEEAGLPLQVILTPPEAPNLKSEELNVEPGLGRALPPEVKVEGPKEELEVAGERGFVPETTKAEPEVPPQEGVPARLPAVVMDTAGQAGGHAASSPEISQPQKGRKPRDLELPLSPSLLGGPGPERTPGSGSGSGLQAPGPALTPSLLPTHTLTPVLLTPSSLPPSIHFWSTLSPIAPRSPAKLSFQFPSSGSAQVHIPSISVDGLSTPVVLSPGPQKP
# Summary of the method: as §1
# GABPA = biological target: T3, GABPA (Homo sapiens, UniProt Q06546 1-454); settings: protein: recombinant; tags: N-terminal GST; dsDNA, one strand shown
# T3 sequence: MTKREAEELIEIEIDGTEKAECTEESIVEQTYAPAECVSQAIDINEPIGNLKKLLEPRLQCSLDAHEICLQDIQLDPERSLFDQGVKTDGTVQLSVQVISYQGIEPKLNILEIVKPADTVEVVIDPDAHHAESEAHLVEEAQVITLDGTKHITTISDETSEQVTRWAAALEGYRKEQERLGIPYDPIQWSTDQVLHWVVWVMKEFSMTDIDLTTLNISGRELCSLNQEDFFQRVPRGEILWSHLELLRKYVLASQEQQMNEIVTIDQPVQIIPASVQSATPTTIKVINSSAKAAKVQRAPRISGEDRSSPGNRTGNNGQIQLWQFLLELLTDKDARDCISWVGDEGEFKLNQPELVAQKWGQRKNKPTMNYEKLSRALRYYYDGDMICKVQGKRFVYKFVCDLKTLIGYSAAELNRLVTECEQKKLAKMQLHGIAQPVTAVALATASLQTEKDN
# Summary of the method: as §1
# ERG = biological target: T4, ERG (Homo sapiens, UniProt P11308 1-479); settings: protein: recombinant; tags: N-terminal GST; dsDNA, one strand shown
# T4 sequence: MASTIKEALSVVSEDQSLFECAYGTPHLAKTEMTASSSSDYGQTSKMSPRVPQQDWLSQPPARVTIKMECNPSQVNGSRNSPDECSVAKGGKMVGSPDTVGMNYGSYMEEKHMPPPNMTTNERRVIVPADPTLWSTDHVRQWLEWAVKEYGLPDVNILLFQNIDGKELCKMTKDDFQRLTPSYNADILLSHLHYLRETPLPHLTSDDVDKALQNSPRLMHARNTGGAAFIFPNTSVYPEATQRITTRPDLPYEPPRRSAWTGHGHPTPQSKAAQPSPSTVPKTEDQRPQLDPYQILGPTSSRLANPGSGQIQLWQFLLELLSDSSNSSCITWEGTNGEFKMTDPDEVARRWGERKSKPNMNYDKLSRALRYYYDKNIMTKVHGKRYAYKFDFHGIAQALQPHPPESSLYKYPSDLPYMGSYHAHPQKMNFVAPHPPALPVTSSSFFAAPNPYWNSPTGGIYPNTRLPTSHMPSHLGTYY
# Summary of the method: as §1
# ELF1 = ELF1 (Homo sapiens, UniProt P32519 1-619); settings: protein: recombinant; tags: N-terminal GST; dsDNA, one strand shown
# Chain of ELF1 (P32519 whole entry): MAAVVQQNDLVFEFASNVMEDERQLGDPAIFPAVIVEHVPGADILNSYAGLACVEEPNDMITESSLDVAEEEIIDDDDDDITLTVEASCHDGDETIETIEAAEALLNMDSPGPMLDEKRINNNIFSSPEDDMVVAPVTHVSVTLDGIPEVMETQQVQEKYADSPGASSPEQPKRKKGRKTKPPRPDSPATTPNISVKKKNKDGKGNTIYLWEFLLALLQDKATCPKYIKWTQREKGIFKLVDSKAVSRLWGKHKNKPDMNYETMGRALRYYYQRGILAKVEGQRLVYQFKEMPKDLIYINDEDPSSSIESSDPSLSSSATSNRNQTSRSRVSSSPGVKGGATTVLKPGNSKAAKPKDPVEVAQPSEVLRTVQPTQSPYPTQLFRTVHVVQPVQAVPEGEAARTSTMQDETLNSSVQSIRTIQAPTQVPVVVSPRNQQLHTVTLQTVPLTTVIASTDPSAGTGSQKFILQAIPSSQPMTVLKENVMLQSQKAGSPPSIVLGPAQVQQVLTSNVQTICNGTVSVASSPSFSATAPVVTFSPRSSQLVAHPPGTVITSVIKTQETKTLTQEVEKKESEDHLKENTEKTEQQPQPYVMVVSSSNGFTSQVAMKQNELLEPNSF
# Summary of the method: as §1
# EHF = biological target: T5, EHF (Homo sapiens, UniProt Q9NZC4 1-300); settings: protein: recombinant; tags: N-terminal GST; dsDNA, one strand shown
# T5 sequence: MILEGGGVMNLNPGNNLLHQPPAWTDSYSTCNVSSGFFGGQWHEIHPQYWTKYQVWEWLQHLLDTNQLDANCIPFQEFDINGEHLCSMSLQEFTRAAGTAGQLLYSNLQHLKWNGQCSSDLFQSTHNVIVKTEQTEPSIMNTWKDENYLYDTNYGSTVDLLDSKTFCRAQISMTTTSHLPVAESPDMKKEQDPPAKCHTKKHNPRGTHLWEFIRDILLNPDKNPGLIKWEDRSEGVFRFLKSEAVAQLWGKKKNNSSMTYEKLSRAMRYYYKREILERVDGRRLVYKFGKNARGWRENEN
# Summary of the method: as §1
# SPI1 = SPI1 (Homo sapiens, UniProt P17947 1-270); settings: protein: recombinant; tags: N-terminal GST; dsDNA, one strand shown
# Summary of the method: as §1
# SPIB = SPIB (Homo sapiens, UniProt Q01892 1-262); settings: protein: recombinant; tags: N-terminal GST; dsDNA, one strand shown
# Chain of SPIB (Q01892 whole entry): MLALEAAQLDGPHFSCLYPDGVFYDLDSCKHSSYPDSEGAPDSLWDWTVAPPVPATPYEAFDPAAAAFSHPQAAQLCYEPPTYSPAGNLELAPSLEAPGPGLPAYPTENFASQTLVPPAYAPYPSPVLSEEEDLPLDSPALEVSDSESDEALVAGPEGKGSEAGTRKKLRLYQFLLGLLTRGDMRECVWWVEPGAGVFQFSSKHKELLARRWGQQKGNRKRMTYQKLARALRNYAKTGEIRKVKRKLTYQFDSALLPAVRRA
# Summary of the method: as §1
# ELK3 = biological target: T6, ELK3 (Homo sapiens, UniProt P41970 1-407); settings: protein: recombinant; tags: N-terminal GST; dsDNA, one strand shown
# T6 sequence: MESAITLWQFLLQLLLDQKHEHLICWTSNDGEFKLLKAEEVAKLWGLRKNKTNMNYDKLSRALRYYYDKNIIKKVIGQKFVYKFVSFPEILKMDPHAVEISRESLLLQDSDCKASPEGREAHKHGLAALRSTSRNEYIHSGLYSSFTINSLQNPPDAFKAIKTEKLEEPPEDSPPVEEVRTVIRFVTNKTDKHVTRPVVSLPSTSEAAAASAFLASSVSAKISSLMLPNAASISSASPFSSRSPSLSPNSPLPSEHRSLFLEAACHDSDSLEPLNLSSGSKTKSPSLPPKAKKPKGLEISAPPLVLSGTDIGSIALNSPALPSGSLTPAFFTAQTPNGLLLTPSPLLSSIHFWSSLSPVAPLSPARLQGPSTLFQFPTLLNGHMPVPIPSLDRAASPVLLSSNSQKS
# Summary of the method: as §1
# FEV = biological target: T7, FEV (Homo sapiens, UniProt Q99581 1-238); settings: protein: recombinant; tags: N-terminal GST; dsDNA, one strand shown
# T7 sequence: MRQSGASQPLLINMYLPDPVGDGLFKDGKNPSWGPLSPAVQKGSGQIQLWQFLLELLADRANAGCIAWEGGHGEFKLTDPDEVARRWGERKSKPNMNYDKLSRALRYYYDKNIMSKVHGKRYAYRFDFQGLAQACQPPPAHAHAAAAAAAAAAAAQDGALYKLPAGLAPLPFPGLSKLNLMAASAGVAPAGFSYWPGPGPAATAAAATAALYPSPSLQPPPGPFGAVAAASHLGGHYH
# Summary of the method: as §1
# ETV5 = ETV5 (Homo sapiens, UniProt P41161 1-510); settings: protein: recombinant; tags: N-terminal GST; dsDNA, one strand shown
# Chain of ETV5 (P41161 whole entry): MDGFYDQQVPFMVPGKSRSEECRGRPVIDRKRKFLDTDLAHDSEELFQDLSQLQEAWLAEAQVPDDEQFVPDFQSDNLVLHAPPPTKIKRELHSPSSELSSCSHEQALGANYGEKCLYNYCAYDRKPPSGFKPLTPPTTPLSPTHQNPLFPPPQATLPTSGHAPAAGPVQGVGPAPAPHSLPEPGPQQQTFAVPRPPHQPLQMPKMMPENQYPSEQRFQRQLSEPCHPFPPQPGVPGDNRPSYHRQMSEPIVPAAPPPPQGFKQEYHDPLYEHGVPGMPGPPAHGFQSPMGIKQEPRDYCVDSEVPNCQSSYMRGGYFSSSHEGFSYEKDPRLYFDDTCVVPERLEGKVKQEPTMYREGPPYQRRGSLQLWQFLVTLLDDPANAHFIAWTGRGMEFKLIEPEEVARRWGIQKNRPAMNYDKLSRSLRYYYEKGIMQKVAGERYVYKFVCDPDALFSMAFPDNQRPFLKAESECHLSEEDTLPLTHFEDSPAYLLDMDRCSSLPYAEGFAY
# Summary of the method: as §1
# HSF1 = HSF1 (Homo sapiens, UniProt Q00613 1-529); settings: protein: recombinant; tags: N-terminal GST; chain copies: 3; dsDNA, one strand shown
# Chain of HSF1 (Q00613 whole entry): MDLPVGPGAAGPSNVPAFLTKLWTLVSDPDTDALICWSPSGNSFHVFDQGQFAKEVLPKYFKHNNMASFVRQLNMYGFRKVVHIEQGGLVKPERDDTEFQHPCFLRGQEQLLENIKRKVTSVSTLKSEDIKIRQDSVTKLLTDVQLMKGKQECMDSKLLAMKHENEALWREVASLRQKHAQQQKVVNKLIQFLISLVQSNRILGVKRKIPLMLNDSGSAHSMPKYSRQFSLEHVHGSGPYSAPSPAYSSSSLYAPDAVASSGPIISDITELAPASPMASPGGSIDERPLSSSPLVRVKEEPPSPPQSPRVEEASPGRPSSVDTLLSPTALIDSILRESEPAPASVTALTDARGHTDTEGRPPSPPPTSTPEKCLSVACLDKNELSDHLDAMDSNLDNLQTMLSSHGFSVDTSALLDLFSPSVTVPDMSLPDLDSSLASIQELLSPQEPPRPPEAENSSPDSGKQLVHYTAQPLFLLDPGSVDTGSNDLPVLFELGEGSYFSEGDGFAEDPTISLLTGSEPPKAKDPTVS
# Summary of the method: as §1
# SPIC = biological target: T8, SPIC (Homo sapiens, UniProt Q8N5J4 1-248); settings: protein: recombinant; tags: N-terminal GST; dsDNA, one strand shown
# T8 sequence: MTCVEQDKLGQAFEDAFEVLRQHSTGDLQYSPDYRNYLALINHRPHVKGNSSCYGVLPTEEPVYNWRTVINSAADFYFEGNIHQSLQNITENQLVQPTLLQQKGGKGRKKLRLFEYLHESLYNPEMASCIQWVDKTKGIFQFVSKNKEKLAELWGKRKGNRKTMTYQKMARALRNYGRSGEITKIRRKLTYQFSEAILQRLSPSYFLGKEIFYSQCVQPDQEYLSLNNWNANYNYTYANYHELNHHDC
# Summary of the method: as §1
# ELF4 = ELF4 (Homo sapiens, UniProt Q99607 1-663); settings: protein: recombinant; tags: N-terminal GST; dsDNA, one strand shown
# Chain of ELF4 (Q99607 whole entry): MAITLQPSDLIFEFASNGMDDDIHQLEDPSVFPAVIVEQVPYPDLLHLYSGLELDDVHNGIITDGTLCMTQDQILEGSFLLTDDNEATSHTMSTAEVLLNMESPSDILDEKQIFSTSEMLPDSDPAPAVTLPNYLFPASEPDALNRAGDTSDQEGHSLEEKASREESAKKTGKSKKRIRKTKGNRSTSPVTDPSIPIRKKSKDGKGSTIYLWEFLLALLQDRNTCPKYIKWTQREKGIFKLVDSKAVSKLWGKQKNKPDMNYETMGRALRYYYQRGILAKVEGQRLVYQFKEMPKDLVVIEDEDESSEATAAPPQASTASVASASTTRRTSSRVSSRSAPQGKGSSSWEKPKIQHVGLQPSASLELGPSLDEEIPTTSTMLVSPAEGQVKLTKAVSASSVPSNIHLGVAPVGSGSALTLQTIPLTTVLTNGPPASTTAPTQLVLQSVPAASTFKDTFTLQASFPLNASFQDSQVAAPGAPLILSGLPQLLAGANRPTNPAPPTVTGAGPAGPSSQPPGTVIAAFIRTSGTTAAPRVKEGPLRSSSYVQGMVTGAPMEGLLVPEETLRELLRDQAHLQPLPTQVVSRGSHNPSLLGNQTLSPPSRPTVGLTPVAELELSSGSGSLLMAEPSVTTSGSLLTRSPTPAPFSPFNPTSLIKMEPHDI
# Summary of the method: as §1
# ELK4 = biological target: T9, ELK4 (Homo sapiens, UniProt P28324-2 1-405); settings: protein: recombinant; tags: N-terminal GST; dsDNA, one strand shown
# T9 sequence: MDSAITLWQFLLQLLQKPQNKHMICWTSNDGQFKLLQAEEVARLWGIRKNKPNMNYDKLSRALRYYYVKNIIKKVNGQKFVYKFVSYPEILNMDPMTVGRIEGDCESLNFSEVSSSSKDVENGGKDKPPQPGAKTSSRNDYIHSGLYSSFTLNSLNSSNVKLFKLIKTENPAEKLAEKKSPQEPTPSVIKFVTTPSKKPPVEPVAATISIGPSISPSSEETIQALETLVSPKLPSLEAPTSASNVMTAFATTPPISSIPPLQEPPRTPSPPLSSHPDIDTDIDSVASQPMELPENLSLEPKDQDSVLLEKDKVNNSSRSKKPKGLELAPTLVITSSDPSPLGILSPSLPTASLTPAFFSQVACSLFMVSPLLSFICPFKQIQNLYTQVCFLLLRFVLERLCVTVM
# Summary of the method: as §1
# ETV2 = biological target: T10, ETV2 (Homo sapiens, UniProt O00321 1-342); settings: protein: recombinant; tags: N-terminal GST; dsDNA, one strand shown
# T10 sequence: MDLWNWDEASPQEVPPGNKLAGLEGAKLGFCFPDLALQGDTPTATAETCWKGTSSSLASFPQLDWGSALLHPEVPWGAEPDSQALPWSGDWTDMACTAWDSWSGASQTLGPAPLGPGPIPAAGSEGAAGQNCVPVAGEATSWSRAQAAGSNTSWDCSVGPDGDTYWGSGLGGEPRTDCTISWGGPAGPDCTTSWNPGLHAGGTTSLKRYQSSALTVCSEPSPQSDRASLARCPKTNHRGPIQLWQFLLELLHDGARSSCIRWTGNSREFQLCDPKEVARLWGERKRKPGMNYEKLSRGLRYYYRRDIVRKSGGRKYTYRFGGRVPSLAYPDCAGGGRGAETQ
# Summary of the method: as §1
# ELF3 = biological target: T11, ELF3 (Homo sapiens, UniProt P78545 1-371); settings: protein: recombinant; tags: N-terminal GST; dsDNA, one strand shown
# T11 sequence: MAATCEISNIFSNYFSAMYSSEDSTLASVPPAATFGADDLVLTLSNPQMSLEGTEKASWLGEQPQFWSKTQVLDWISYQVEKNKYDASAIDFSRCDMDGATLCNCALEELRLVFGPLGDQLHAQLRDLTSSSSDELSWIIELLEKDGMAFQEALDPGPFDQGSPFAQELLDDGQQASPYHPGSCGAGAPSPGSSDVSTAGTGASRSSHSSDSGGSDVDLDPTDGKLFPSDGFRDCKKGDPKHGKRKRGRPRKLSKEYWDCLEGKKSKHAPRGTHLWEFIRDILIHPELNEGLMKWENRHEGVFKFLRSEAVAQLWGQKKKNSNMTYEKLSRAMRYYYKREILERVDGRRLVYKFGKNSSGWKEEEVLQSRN
# Summary of the method: as §1
# CRX = CRX (Homo sapiens, UniProt O43186 1-299); settings: protein: recombinant; tags: N-terminal GST; dsDNA, one strand shown
# Chain of CRX (O43186 whole entry): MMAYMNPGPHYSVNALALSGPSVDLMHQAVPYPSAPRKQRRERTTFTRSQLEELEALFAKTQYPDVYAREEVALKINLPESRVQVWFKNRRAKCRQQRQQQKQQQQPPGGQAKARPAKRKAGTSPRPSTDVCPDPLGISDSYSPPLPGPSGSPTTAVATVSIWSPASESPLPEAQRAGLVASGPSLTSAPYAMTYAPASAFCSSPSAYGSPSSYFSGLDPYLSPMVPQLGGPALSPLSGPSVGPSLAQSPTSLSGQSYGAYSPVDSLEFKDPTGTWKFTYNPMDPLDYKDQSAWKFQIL
# Summary of the method: as §1
# ETV1 = ETV1 (Homo sapiens, UniProt P50549 1-477); settings: protein: recombinant; tags: N-terminal GST; dsDNA, one strand shown
# Chain of ETV1 (P50549 whole entry): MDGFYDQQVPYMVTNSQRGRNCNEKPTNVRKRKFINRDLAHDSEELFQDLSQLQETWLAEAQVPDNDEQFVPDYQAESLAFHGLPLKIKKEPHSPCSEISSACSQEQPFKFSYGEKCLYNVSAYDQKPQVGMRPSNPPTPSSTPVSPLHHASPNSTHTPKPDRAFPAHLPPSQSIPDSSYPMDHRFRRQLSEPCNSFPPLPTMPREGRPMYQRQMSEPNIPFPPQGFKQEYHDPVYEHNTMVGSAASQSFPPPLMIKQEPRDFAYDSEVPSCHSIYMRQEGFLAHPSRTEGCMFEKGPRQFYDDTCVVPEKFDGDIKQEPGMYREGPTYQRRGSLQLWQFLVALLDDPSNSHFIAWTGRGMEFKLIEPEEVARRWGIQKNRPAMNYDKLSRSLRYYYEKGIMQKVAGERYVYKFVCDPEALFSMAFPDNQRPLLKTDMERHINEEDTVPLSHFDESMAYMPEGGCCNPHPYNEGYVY
# Summary of the method: as §1
sequence,measurement,setting,value
CTGAAT,binding signal,FLI1,"1.23 fold enrichment (6-mer frequency, TF over GST control)"
same,binding signal,ELK1,"1.37 fold enrichment (6-mer frequency, TF over GST control)"
same,binding signal,GABPA,"1.36 fold enrichment (6-mer frequency, TF over GST control)"
same,binding signal,ERG,"1.36 fold enrichment (6-mer frequency, TF over GST control)"
same,binding signal,ELF1,"1.31 fold enrichment (6-mer frequency, TF over GST control)"
same,binding signal,EHF,"1.31 fold enrichment (6-mer frequency, TF over GST control)"
same,binding signal,SPI1,"1.36 fold enrichment (6-mer frequency, TF over GST control)"
same,binding signal,SPIB,"1.26 fold enrichment (6-mer frequency, TF over GST control)"
same,binding signal,ELK3,"1.23 fold enrichment (6-mer frequency, TF over GST control)"
same,binding signal,FEV,"1.32 fold enrichment (6-mer frequency, TF over GST control)"
same,binding signal,ETV5,"1.29 fold enrichment (6-mer frequency, TF over GST control)"
same,binding signal,HSF1,"1.37 fold enrichment (6-mer frequency, TF over GST control)"
same,binding signal,SPIC,"1.29 fold enrichment (6-mer frequency, TF over GST control)"
same,binding signal,ELF4,"1.29 fold enrichment (6-mer frequency, TF over GST control)"
same,binding signal,ELK4,"1.31 fold enrichment (6-mer frequency, TF over GST control)"
same,binding signal,ETV2,"1.5 fold enrichment (6-mer frequency, TF over GST control)"
same,binding signal,ELF3,"1.15 fold enrichment (6-mer frequency, TF over GST control)"
same,binding signal,CRX,"1.34 fold enrichment (6-mer frequency, TF over GST control)"
same,binding signal,ETV1,"1.36 fold enrichment (6-mer frequency, TF over GST control)"
